Screens from PubChem.
Shown are actives, neighbours in structure and some others; about 5.7% of the full set was active somewhere.
HEK293 tox: qHTS of GLP-1 Receptor Inverse Agonists: Cytotox Screen | HEK293 cAMP-luciferase reporter cells, luminescence, 24 h | Potency, µM (top dose mostly 38.3 µM), usual class: inhibitors | actives 0.13% (n = 410,000);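 note: loss of luciferase light is scored as toxicity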
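Here, cytotoxicity is scored as loss of luminescence. The MLSMR collection was tested on cells seeded in medium containing 10% Nu serum, with a 24 hr compound exposure preceded by 12 hours of culture.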
DRD3 agonist: qHTS of D3 Dopamine Receptor Agonist: qHTS. D(3) dopamine receptor (Homo sapiens), P35462. D3R DiscoveRx beta-arrestin cells, luminescence, 90 min. max activation, %. actives 0.58% (n = 410,000). AID 652048, 2013; in the data active = max activation above about 30%
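Agonist mode: compounds and dopamine controls were applied to plated cells for 90 min at 37 degrees C after an overnight attachment at 1500 cells/well. Luminescent read-out followed 30 - 60 minutes at room temperature with DiscoveRx detection reagent.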
D3 antag: qHTS of D3 Dopamine Receptor Antagonist: qHTS; D(3) dopamine receptor (Homo sapiens), P35462; D3R cells, DiscoveRx beta-arrestin luminescence, antagonist mode; hits give low values; max response, negative = inhibition, %; actives 2.5% (n = 360,000); in the data active = max response below about -50%; inconclusive = no clear call, values can overlap the other calls
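Cells expressing the human receptor were seeded at 1500 cells/well, incubated overnight at 37 degrees C in 5% CO2, then exposed to library compounds with dopamine controls for 90 minutes at 37 degrees C before luminescent detection.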
GLP-1R inv ag: qHTS of GLP-1 Receptor Inverse Agonists (Inhibition Mode); HEK293 GLP-1R CRE-luciferase, luminescence, 24 h; GLP-1R form is constitutively active; Glucagon-like peptide 1 receptor (Homo sapiens), P43220; Potency, µM (series often up to 38.3 µM), most hits filed as inhibitors; AID 624417, 2012; actives 1.6% (n = 410,000); note: nearly all actives have a fitted effect of over 55% in size
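qHTS in 1536-well format: reporter HEK293 cells expressing constitutive GLP-1R activity in DMEM + 10% Nu serum, 24 hr with compounds at 37 deg C, luminescence read after 12 min with detection reagent.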
ClpP mod: qHTS Assay for Activators of ClpP; ATP-dependent Clp protease proteolytic subunit (Bacillus subtilis (strain 168)), P80244; purified B. subtilis ClpP, FRET peptide cleavage, 20 min; Potency, µM (series often up to 57.5 µM); actives 1.9% (n = 340,000); active = well fitted falling curve with a large enough effect; inconclusive = small, poorly fitted or top-dose-only effect; inactive = no such curve, though single readings can be large or run the other way; note: the source files actives as falling curves though it sought activators and does not explain the sign; nearly all actives have a fitted effect of over 65% in size
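Purified B. subtilis ClpP, 10 microg/mL final in Tris/HCl pH8 with KCl, BSA, glycerol and Tween-20, cleaved an Abz/nitrotyrosine-quenched decapeptide. Fluorescence (ex 320, em 430) was read at 0 and 20 min at room temperature. Delta was normalized to 5.8 microM ADEP and DMSO/no-enzyme controls.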
GLP-1R agonist: qHTS of GLP-1 Receptor Agonists | Glucagon-like peptide 1 receptor (Homo sapiens), P43220 | HEK293 GLP-1R CRE-luciferase, luminescence, 4-6 h; cells express a hypersensitive GLP-1R form | Potency, µM (titrated, usually from 45.6 µM), actives largely listed as activators | actives 0.007% (n = 380,000) | AID 624172, 2012
A number is an active result; 0 = inactive; ? = inconclusive; - = not tested or not shown. Unless noted, calls come from the whole dose curve; as a rule, active = well fitted curve in the direction sought with a large enough effect; inconclusive = small, poorly fitted or top-dose-only effect, or another doubt; inactive = no such curve, though single readings can be large; an effect the other way counts as inactive or inconclusive.

SMILES | HEK293 tox | DRD3 agonist | D3 antag | GLP-1R inv ag | ClpP mod | GLP-1R agonist
CC1=CC(c2ccccc2)n2nc(N3C(=O)CCC3=O)nc2N1 (stereo not given) | 0 | 0 | 0 | 0 | 28.2µM | 0
CCc1ccc(NC(=O)Cn2c(=O)n(CCC(=O)NCCc3ccc(OC)c(OC)c3)c(=O)c3ccccc32)cc1 | 0 | 0 | - | 0 | 0 | 0
CS(=O)(=O)c1ccc(/C=C2\C=Cc3ccccc32)cc1 | - | - | - | - | 0 | -
Cc1cccc(OC(C)C(=O)Nc2cc(S(=O)(=O)N3CCCCC3)ccc2C)c1 (stereo not given) | 0 | 0 | 0 | ? | 0 | 0
O=C(NCc1ccc(Cl)cc1)c1cnc2sc(N3CCOCC3)nn2c1=O | 0 | 0 | - | 0 | 0 | -
Cc1n(N)c2ccccc2[n+]1CC(=O)c1ccccc1 | 0 | 0 | -82 | 0 | 0 | 0
COCCNC(=O)Cn1c(-c2cccs2)cc2cc(Cl)ccc21 | 0 | 0 | - | ? | 28.2µM | -
COc1ccc(-c2cccc3c2C2CC3CCN2C(=O)OCc2ccccc2)cc1 (stereo not given) | 0 | 0 | 0 | 22µM | 0 | 0
COc1cc(NC(=O)COC(=O)[C@@H]2CCCN2S(=O)(=O)c2ccc(Cl)cc2)cc(OC)c1OC | 0 | 0 | 0 | 0 | 0 | 0
CS(=O)(=O)Nc1ccc2c(c1)[C@H]1C[C@H](CC(=O)NCc3ccccc3)O[C@H](CO)[C@H]1O2 | 0 | 0 | 0 | 0 | 0 | 0
CCOC(=O)c1cnc2ccc(OC)cc2c1NCc1ccccc1 | 0 | 0 | ? | 0 | 0 | 0
c1ccc(CNc2ccc3ccccc3n2)nc1 | 0 | 0 | 0 | 0 | 28µM | 0
CC1CC(=O)N(CC(=O)Nc2ccc(F)cc2F)c2ccccc2S1 (stereo not given) | 0 | 0 | - | 0 | 0 | 0
O=C(COC(=O)c1ccc(Cl)c(S(=O)(=O)N2CCCCC2)c1)NCCc1ccccc1 | 0 | 0 | 0 | 0 | 0 | 0
COc1ccccc1CNC(=O)N1CCN(S(=O)(=O)c2ccccc2)CC1 | 0 | 30 | 0 | 0 | - | 0
CCCCN(CCCC)CCCNC(=O)c1cc(-c2ccc(Cl)s2)nc2ccccc12 | 0 | 0 | - | 0 | 35µM | -
CCOc1ccc(-n2c(SCC(=O)Nc3ccc(CC)cc3)nc3c(oc4ccccc43)c2=O)cc1 | 0 | 0 | - | 0 | 0 | -
CC(C)(C)C(=O)Cn1c(=O)n(-c2ccc(Cl)c(Cl)c2)c(=O)c2c3c(sc21)CCCC3 | 0 | 0 | - | 0 | 0 | 0
Cc1ccccc1NC(=O)c1c(C)oc2ccc(O)c(CN3CCCCCC3)c12 | 0 | 0 | - | ? | 0 | -
O=C(Nc1ccc2c(c1)OCCO2)C(C1CC1)N1CCN(C/C=C/c2ccccc2)CC1 (stereo not given) | 0 | 0 | -59 | 0 | 0 | 0
FC(F)(F)c1ccnc(N2CCN(Cc3cnc(-c4ccccc4)[nH]3)CC2)c1 | 0 | 0 | -77 | ? | - | 0
CCOC(=O)c1nc2nc(-c3cccs3)cc(C(F)(F)F)n2n1 | 0 | 0 | 0 | 0 | ? | 0
COc1ccccc1-c1noc(-c2ccc(NCc3ccco3)c([N+](=O)[O-])c2)n1 | 0 | 0 | - | 0 | 0 | -
O=C(Nc1ccc(N2CCN(c3ccc(F)cc3)CC2)c(C(=O)O)c1)c1ccccc1F | 0 | 0 | - | 0 | 0 | -
COc1cccc(N2C(=O)CSC23C(=O)N(CC(=O)NCc2ccc(C)cc2)c2ccccc23)c1 (stereo not given) | 0 | 0 | - | 0 | 0 | 0
SMILES | HEK293 tox | DRD3 agonist | D3 antag | GLP-1R inv ag | ClpP mod | GLP-1R agonist
Cc1ccccc1S(=O)Cc1ccc(C(=O)NC2CCCCCC2)o1 (stereo not given) | 0 | 0 | - | ? | 0 | 0
O=C1C=CC2(C=C1)O[C@H](Cc1ccccc1)[C@@H](Cc1ccccc1)O2 | 2µM | 0 | -109 | ? | 0 | 0
COc1cc(Nc2ccn3nc(-c4ccc(F)cc4)cc3n2)cc(OC)c1OC | 0 | 0 | 0 | 0 | 0 | 0
Cc1cccc(CNC(=O)Cn2nc(C)c3nn(-c4ccc(Cl)cc4)c(C)c3c2=O)c1 | 0 | 0 | - | 0 | 0 | -
CCCCNC(=O)Cn1c2c(c(-c3ccccc3Cl)cc1=O)CCC2 | 0 | 0 | 0 | 0 | 0 | 0
CCCCC(=O)NCCc1cc2ccc(OC)cc2[nH]c1=O | 0 | 0 | 0 | 0 | 25µM | 0
CCN(CC)CCCNC(=O)C1c2ccccc2C(=O)N(C)C1c1ccc(OC)cc1 (stereo not given) | 0 | 0 | -52 | 0 | 0 | 0
Cc1c(C(=O)Nc2cccc(-c3nc4ccccc4s3)c2)oc2ccccc12 | 0 | 0 | - | 0 | 22.4µM | -
O=C(Nc1nc(-c2nc3ccccc3s2)cs1)c1ccc(S(=O)(=O)N2CCOCC2)cc1 | 0 | 51 | 0 | 0 | ? | 0
COc1ccc(OC)c(NC(=O)CN2C(=O)CCc3cc(S(=O)(=O)N4CCCCC4)ccc32)c1 | 0 | 0 | - | 0 | 0 | -
COc1ccccc1CNc1ncnc2c1c(-c1ccccc1)cn2-c1cccc(C)c1 | 0 | 0 | - | ? | 28µM | -
CCOC(=O)C1CCN(C(=O)c2cn(CCOC)c(=O)c3c2c2ccccc2n3C)CC1 | 0 | 0 | 0 | 0 | 7.9µM | 0
CC(C)C[C@H]1CN([C@@H](Cc2ccccc2)CN2CCC[C@H]2CN2C(=O)C(=O)NC[C@@H]2Cc2ccc(O)cc2)C(=O)C(=O)N1CC1CCCCCC1 | 0 | 0 | 0 | ? | 0 | 0
COc1ccc(C2C(C#N)=C(SC)NC3=C2C(=O)CC(C)(C)C3)cc1 (stereo not given) | 0 | 0 | 0 | 0 | 0 | 0
O=C(NCc1ccccc1)C(CCc1ccccc1)n1c(=O)c(-c2cc3ccccc3[nH]2)nc2ccccc21 (stereo not given) | 0 | 0 | 0 | 5.6µM | 0 | -
C(#Cc1ccc(C#CCN2CCCC2)cc1)CN1CCCC1 | ? | 0 | 0 | 3.55µM | 0 | 0
O=C(Nc1ccccc1)c1sc2cc(C(F)(F)F)cnc2c1-c1cccs1 | 0 | 0 | 0 | 0 | 31.6µM | 0
O=C1CCCN1c1ccc(CNS(=O)(=O)c2ccc(F)cc2)cc1 | 0 | 0 | -57 | 0 | 0 | 0
Clc1ccc2nc[nH]c2c1 | - | - | - | - | 0 | -
COc1cc2c(cc1OC)-c1cc(Nc3ccccc3Br)nc(=O)n1CC2 | 0 | 0 | 0 | 0 | - | 8.9µM
Cc1ccc(S(=O)(=O)c2ccc([N+](=O)[O-])o2)cc1 | 5.62µM | 0 | -111.1 | ? | 0 | 0
COc1cccc(NC(=O)N2CCN3CCCCC3C2)c1 (stereo not given) | 0 | 0 | - | 0 | 0 | -
